# Laboratory results: publication PMC7862700, “An all-to-all approach to the identification of sequence-specific readers for epigenetic DNA modifications on cytosine”
# Tests used:
# Experiment in all cases: DAPPL (digital affinity profiling via proximity ligation, sequencing); 10 mM Tris-HCl pH 7.5, 50 mM NaCl, 1 mM DTT, 4% glycerol, room temperature, 30 min; GST-TFs on glutathione beads, 16-mer random dsDNA library, 0.1% formaldehyde crosslink after washing; high values mean tight binding
# Conditions in all cases: protein: recombinant; tags: N-terminal GST; dsDNA, one strand shown
# FLI1 = target: T1, FLI1 (Homo sapiens, UniProt Q01543 1-452)
# T1 sequence: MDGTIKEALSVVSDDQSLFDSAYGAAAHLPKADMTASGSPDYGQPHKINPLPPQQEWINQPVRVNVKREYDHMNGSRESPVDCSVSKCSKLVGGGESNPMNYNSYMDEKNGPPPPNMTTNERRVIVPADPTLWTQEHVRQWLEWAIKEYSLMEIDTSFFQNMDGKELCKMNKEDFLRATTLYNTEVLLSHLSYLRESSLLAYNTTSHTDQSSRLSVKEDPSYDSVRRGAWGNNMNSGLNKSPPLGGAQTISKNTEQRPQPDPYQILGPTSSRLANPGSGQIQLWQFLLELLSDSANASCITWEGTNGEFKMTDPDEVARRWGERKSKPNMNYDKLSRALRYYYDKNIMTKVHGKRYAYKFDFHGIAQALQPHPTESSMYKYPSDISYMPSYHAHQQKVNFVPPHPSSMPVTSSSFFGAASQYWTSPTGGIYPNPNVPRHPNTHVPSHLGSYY
# How it was run: (§1)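 After expression in yeast as GST fusions, human transcription factors were bound to glutathione beads, DNA-barcoded and mixed with a tag-only sample. The pools were incubated with 200 nmole of a 16-mer random double-stranded DNA library in Tris/NaCl/DTT/glycerol buffer (30 min, room temperature), washed and crosslinked with 0.1% formaldehyde. Proximity ligation with BsaI/T4 ligase ran for 1 h at 37 °C, before PCR amplification and sequencing on an Illumina NextSeq500. Binding signal is a hexamer's read frequency for a factor divided by its frequency for the tag-only sample.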
# ELK1 = target: T2, ELK1 (Homo sapiens, UniProt P19419 1-428)
# T2 sequence: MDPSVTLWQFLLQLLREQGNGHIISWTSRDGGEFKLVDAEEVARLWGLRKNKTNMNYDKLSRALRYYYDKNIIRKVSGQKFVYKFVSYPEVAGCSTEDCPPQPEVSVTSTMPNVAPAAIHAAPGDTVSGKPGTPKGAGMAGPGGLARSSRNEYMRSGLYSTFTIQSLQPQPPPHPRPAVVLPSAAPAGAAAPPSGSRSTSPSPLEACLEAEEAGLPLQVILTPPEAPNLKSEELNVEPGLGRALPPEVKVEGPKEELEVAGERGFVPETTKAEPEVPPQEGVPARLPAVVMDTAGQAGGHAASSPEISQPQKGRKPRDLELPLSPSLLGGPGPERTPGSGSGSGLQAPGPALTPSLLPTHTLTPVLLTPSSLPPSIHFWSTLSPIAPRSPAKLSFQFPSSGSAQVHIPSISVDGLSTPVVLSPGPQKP
# How it was run: as §1
# GABPA = target: T3, GABPA (Homo sapiens, UniProt Q06546 1-454)
# T3 sequence: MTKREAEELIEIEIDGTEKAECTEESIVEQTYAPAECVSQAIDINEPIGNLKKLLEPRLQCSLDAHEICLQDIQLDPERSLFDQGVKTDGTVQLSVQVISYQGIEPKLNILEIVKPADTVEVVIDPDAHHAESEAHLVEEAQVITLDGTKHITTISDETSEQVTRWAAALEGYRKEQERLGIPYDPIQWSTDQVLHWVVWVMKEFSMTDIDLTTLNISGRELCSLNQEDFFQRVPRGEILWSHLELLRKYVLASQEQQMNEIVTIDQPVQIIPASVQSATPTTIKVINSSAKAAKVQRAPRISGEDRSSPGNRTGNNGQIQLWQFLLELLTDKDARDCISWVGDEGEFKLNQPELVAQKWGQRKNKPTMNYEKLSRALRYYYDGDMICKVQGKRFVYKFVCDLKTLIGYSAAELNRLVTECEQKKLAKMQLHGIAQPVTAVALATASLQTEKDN
# How it was run: as §1
# ERG = target: T4, ERG (Homo sapiens, UniProt P11308 1-479)
# T4 sequence: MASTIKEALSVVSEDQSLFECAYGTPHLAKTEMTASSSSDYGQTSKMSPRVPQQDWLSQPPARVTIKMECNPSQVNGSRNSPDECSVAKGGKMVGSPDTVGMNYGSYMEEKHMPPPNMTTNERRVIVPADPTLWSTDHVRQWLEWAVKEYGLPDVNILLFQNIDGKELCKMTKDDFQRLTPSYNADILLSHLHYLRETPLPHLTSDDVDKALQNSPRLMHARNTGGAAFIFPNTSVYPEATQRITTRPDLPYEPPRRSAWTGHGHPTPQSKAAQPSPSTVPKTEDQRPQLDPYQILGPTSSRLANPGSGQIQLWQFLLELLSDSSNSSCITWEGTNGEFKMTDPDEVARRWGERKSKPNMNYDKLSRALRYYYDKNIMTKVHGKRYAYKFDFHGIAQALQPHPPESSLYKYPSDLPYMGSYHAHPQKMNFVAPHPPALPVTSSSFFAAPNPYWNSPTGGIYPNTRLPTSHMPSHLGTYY
# How it was run: as §1
# ELF1 = ELF1 (Homo sapiens, UniProt P32519 1-619)
# ELF1, sequence (P32519 whole entry): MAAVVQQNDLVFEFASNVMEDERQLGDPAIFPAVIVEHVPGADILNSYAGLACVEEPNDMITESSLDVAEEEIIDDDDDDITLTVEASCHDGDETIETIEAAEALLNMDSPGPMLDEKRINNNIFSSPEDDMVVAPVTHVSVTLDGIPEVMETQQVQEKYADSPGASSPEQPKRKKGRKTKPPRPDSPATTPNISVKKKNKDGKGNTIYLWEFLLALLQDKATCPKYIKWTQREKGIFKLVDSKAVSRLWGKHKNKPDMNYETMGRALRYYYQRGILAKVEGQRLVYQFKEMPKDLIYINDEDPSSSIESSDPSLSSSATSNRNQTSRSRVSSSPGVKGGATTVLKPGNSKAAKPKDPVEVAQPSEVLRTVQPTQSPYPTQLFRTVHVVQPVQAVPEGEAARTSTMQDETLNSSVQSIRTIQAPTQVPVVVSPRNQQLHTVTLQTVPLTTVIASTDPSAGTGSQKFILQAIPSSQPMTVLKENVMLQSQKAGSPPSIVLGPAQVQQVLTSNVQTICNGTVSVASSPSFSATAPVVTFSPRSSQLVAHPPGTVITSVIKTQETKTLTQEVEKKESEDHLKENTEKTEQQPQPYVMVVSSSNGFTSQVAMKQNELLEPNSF
# How it was run: as §1
# EHF = target: T5, EHF (Homo sapiens, UniProt Q9NZC4 1-300)
# T5 sequence: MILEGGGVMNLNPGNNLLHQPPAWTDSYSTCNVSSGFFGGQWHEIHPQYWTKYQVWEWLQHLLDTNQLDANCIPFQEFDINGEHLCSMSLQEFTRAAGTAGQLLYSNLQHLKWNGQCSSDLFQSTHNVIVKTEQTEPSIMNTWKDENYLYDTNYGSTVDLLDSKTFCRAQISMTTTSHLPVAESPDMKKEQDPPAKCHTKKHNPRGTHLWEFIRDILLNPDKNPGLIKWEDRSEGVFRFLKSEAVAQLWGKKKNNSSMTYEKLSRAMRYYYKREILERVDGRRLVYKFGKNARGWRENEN
# How it was run: as §1
# SPI1 = SPI1 (Homo sapiens, UniProt P17947 1-270)
# How it was run: as §1
# ELK3 = target: T6, ELK3 (Homo sapiens, UniProt P41970 1-407)
# T6 sequence: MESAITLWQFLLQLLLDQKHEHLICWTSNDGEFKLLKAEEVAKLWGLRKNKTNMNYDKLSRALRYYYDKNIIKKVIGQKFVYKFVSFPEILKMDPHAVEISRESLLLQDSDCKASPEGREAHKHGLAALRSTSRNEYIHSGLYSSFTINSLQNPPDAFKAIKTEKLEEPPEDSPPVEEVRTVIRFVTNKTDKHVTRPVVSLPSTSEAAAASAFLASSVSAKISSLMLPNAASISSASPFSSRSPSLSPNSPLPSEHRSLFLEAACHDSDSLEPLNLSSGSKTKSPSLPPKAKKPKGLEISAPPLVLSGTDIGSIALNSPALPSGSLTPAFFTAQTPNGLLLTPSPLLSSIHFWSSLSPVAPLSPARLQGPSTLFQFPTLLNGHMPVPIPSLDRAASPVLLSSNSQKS
# How it was run: as §1
# FEV = target: T7, FEV (Homo sapiens, UniProt Q99581 1-238)
# T7 sequence: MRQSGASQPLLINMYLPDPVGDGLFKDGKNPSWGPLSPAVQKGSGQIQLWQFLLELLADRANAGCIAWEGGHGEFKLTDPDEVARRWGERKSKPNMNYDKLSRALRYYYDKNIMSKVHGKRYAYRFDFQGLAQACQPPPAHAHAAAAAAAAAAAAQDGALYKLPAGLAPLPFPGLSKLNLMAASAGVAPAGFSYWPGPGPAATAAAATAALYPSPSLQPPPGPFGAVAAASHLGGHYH
# How it was run: as §1
# ETV5 = ETV5 (Homo sapiens, UniProt P41161 1-510)
# ETV5, sequence (P41161 whole entry): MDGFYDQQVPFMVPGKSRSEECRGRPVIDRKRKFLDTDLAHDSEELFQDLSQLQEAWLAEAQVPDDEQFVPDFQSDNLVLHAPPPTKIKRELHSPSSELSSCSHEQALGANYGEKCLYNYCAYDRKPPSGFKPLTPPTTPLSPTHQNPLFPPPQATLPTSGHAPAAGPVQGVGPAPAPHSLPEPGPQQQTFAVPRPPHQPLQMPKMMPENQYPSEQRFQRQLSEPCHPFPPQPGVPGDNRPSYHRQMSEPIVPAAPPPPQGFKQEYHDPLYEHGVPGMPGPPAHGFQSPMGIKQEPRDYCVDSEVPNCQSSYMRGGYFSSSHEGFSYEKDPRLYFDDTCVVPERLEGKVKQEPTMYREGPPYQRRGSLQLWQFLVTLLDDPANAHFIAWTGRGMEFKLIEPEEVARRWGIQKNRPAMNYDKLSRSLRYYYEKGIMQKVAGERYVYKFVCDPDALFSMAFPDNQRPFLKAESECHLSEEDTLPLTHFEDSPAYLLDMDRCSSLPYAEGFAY
# How it was run: as §1
# SPIC = target: T8, SPIC (Homo sapiens, UniProt Q8N5J4 1-248)
# T8 sequence: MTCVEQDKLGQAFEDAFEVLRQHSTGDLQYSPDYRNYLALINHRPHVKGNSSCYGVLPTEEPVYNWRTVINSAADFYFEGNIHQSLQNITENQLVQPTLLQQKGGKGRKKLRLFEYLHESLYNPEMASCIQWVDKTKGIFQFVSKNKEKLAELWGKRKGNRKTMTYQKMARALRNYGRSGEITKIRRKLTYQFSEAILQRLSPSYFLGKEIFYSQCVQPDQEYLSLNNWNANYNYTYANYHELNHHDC
# How it was run: as §1
# ELF4 = ELF4 (Homo sapiens, UniProt Q99607 1-663)
# ELF4, sequence (Q99607 whole entry): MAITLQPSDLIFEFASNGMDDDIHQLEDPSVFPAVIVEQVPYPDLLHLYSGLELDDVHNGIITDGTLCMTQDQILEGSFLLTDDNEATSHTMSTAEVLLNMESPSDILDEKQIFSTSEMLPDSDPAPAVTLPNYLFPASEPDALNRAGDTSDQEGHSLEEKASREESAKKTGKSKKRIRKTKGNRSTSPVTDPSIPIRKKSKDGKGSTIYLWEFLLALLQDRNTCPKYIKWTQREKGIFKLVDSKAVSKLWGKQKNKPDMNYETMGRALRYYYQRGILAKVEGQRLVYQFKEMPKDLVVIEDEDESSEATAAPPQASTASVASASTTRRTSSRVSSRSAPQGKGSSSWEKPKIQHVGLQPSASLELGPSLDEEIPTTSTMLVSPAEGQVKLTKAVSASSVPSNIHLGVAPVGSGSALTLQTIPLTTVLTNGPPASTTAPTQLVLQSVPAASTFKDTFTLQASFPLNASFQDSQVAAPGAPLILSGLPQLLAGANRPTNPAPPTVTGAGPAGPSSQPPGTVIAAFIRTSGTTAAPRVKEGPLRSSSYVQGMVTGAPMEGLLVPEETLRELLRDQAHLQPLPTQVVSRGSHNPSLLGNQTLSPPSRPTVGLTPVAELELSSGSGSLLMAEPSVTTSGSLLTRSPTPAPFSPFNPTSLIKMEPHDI
# How it was run: as §1
# ETV1 = ETV1 (Homo sapiens, UniProt P50549 1-477)
# ETV1, sequence (P50549 whole entry): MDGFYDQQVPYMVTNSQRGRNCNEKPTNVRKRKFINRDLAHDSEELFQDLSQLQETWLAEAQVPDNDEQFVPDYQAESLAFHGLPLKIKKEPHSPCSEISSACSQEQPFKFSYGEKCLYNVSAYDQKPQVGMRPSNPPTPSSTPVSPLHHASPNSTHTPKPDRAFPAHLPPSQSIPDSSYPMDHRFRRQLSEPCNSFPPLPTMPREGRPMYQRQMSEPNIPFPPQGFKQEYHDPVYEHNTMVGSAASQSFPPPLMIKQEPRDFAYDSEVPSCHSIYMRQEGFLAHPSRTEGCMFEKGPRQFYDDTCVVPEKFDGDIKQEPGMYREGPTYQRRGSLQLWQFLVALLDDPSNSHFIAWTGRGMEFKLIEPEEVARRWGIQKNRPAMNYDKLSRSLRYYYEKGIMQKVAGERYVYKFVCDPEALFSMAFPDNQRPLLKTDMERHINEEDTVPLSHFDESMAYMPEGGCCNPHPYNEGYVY
# How it was run: as §1
# ERF = target: T9, ERF (Homo sapiens, UniProt P50548 1-548)
# T9 sequence: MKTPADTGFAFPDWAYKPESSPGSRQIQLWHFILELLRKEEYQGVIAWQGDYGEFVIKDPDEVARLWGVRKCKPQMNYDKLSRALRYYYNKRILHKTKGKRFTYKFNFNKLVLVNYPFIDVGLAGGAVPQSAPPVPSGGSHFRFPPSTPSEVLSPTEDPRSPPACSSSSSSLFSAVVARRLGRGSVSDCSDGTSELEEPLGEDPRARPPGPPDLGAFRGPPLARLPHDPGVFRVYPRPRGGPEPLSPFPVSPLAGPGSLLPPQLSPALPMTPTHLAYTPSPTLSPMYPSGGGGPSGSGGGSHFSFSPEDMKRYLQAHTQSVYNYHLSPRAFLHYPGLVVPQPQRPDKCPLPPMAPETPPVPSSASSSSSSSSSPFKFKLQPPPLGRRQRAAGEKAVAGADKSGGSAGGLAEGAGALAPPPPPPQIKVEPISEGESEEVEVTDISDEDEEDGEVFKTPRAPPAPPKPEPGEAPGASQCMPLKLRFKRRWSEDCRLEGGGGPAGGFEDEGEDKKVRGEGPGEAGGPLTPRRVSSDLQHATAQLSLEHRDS
# How it was run: as §1
# ETV3L = target: T10, ETV3L (Homo sapiens, UniProt Q6ZN32 1-361)
# T10 sequence: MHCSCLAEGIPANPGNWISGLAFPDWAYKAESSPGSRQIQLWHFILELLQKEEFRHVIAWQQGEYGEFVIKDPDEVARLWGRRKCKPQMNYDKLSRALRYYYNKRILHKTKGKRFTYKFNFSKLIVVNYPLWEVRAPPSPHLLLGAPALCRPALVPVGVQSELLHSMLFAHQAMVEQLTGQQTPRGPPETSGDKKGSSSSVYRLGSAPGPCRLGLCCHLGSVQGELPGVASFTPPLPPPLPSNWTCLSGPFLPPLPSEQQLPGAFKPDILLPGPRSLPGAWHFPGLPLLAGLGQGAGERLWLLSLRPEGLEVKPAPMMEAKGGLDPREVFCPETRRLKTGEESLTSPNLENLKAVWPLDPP
# How it was run: as §1
# ETS2 = target: T11, ETS2 (Homo sapiens, UniProt P15036 1-469)
# T11 sequence: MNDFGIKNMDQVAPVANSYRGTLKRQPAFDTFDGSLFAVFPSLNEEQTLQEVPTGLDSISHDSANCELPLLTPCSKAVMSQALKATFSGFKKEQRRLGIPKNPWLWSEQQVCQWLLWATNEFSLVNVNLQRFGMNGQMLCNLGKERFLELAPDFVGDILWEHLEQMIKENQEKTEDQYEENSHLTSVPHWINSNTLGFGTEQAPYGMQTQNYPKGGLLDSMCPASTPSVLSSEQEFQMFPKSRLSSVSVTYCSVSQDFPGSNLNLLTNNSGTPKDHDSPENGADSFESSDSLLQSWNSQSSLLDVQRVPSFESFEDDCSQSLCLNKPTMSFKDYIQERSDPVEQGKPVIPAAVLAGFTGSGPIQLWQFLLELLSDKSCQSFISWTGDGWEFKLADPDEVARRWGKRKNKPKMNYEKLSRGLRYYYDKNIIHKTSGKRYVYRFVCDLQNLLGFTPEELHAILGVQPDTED
# How it was run: as §1
# ETV3 = target: T12, ETV3 (Homo sapiens, UniProt P41162-2 1-143)
# T12 sequence: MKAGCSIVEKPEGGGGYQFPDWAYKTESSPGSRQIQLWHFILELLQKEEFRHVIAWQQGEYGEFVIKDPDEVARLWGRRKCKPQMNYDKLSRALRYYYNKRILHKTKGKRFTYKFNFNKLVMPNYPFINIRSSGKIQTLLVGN
# How it was run: as §1
# ETV6 = ETV6 (Homo sapiens, UniProt P41212 1-452)
# ETV6, sequence (P41212 whole entry): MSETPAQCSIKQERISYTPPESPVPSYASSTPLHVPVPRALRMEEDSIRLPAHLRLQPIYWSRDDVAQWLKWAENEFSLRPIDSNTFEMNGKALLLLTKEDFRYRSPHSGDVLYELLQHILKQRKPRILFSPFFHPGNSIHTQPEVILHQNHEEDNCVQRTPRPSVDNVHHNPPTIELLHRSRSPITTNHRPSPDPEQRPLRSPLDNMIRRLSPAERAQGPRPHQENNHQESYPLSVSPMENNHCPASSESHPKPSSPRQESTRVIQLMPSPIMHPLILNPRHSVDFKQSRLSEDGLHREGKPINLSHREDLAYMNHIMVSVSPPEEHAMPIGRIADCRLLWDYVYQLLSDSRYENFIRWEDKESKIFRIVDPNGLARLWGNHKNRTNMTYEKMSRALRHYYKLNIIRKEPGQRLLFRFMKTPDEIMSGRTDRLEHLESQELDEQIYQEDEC
# How it was run: as §1
sequence,measurement,setting,value
GCCGCC,binding signal,FLI1,"1.21 fold enrichment (6-mer frequency, TF over GST control)"
same,binding signal,ELK1,"1.1 fold enrichment (6-mer frequency, TF over GST control)"
same,binding signal,GABPA,"1.16 fold enrichment (6-mer frequency, TF over GST control)"
same,binding signal,ERG,"1.02 fold enrichment (6-mer frequency, TF over GST control)"
same,binding signal,ELF1,"1 fold enrichment (6-mer frequency, TF over GST control)"
same,binding signal,EHF,"1.05 fold enrichment (6-mer frequency, TF over GST control)"
same,binding signal,SPI1,"1.13 fold enrichment (6-mer frequency, TF over GST control)"
same,binding signal,ELK3,"1.15 fold enrichment (6-mer frequency, TF over GST control)"
same,binding signal,FEV,"1.05 fold enrichment (6-mer frequency, TF over GST control)"
same,binding signal,ETV5,"1.04 fold enrichment (6-mer frequency, TF over GST control)"
same,binding signal,SPIC,"1.03 fold enrichment (6-mer frequency, TF over GST control)"
same,binding signal,ELF4,"1.08 fold enrichment (6-mer frequency, TF over GST control)"
same,binding signal,ETV1,"1.12 fold enrichment (6-mer frequency, TF over GST control)"
same,binding signal,ERF,"1.03 fold enrichment (6-mer frequency, TF over GST control)"
same,binding signal,ETV3L,"1 fold enrichment (6-mer frequency, TF over GST control)"
same,binding signal,ETS2,"1.01 fold enrichment (6-mer frequency, TF over GST control)"
same,binding signal,ETV3,"1.11 fold enrichment (6-mer frequency, TF over GST control)"
same,binding signal,ETV6,"1.02 fold enrichment (6-mer frequency, TF over GST control)"
